{"source": "PubChem BioAssay AID463173", "about": "(ICCB-Longwood Screening Facility, Harvard Medical School, 2010)", "note": "About 4,300 (8.3%) of roughly 52,000 compounds were called active. Many of the other results were omitted from the sample, so actives are more common in it than they were. A number with no mark means an inactive call. Cut-off read from the data, not from the text of the source: active = survival mostly below about 52% (no sharp cut-off); inactive = mostly above about 56%.", "data": [{"system": "DeltatarO mutant", "assay": "S. aureus survival, RN4220 and DeltatarO strains – OD600, teichoic acid synthesis inhibitors, primary screen (AID 463173)", "conditions": "S. aureus RN4220 wild type/DeltatarO growth, OD600, 18 h, stronger effect = lower value, screened at 18.75 µg/mL (by protocol)", "values": [{"smiles": "CCc1ccccc1NC(=O)CSc1nccn1C", "survival": "89%"}, {"smiles": "COc1cccc(NC(=O)CCSc2nc(-c3ccco3)cc(C(F)(F)F)n2)c1", "survival": "27% (active)"}, {"smiles": "CCCCN1CC(c2nc3ccccc3n2CCCCOc2ccc(C)cc2C)CC1=O", "note": "(stereo not drawn)", "survival": "13% (active)"}, {"smiles": "COc1ccc(-c2noc(-c3ccc(N4CCN(c5ccc(OC)cc5)CC4)c([N+](=O)[O-])c3)n2)cc1", "survival": "47%"}, {"smiles": "CCN(C(=O)CSc1nc2ccccc2n1CC(=O)Nc1ccc(F)cc1F)c1ccccc1", "survival": "77%"}, {"smiles": "CCc1ccc(Cn2c(CNS(=O)(=O)c3ccc(Cl)s3)nc3cccnc32)cc1", "survival": "66%"}, {"smiles": "Cc1c(C(=O)NCc2ccc(Cl)cc2)sc2nc3n(c(=O)c12)CCC3", "survival": "102%"}, {"smiles": "CCOC(=O)c1cnc2ccc(OCC)cc2c1N1CCN(c2ccccc2F)CC1", "survival": "0% (active)"}, {"smiles": "Cc1cccc(NC(=O)Cn2cc(C(=O)c3ccco3)c3ccccc32)c1C", "survival": "55%"}, {"smiles": "Cc1ccc(Cl)cc1N1CCN(C(=O)c2c(C)oc3ncnc(N4CCOCC4)c23)CC1", "survival": "89%"}, {"smiles": "O=C(Nc1sc2c(c1C(=O)NCc1ccco1)CCCC2)c1cc(=O)c2ccccc2o1", "survival": "43% (active)"}, {"smiles": "O=C1CC(c2ccccc2)Cc2[nH]c(=O)c(-c3nc(-c4ccc(F)cc4)cs3)cc21", "note": "(stereo not drawn)", "survival": "154%"}, {"smiles": "CCOc1ccccc1NC(=O)c1c2c(nc3ccccc13)C(=O)N(C1CCCCC1)C2", "survival": "55%"}, {"smiles": "Cc1nc2ccccn2c(=O)c1NC(=O)c1cccc(F)c1", "survival": "71%"}, {"smiles": "O=C(CSc1nc(-c2ccc(F)cc2)[nH]c1-c1ccc(F)cc1)Nc1ccc2c(c1)OCO2", "survival": "97%"}, {"smiles": "CCc1ccc(NC(=O)Cn2nnc(C(=O)NCCc3ccccc3)c2N)cc1", "survival": "99%"}, {"smiles": "Cc1ccc(CCNC(=O)c2ccc3c(=O)n(-c4ccccc4)c(=O)[nH]c3c2)cc1", "survival": "86%"}, {"smiles": "Cc1ccccc1CNC(=O)c1ccc(CSc2nc3cccnc3n2Cc2ccccc2)cc1", "survival": "55%"}, {"smiles": "Cc1ccc(CNC(=O)CSc2ncc(S(=O)(=O)c3ccc(C)c(Cl)c3)c(=O)[nH]2)cc1", "survival": "77%"}, {"smiles": "CCN(C(=O)c1cc2cc3ccc(OC)cc3nc2o1)c1cccc(C)c1", "survival": "6% (active)"}, {"smiles": "CCCCN(CC)CCNC(=O)C1CCCN(S(=O)(=O)c2cccc3nsnc23)C1", "note": "(stereo not drawn)", "survival": "117%"}, {"smiles": "Cc1cc(C)cc(NS(=O)(=O)c2ccc3[nH]cc(C(=O)N4CCCCC4)c(=O)c3c2)c1", "survival": "83%"}, {"smiles": "CCOc1ccc(CNC(=O)Cn2c(=O)c3cccn3c3ccc(F)cc32)cc1OC", "survival": "47%"}]}]}
